We go through 14 targets from the supplement of paper PMC10849652.

About 8,800 targets were measured; listed, in parts, are those with a hit and a random draw of the rest. About 0.5% of all pairs of compound and target were hits. Values without a mark were called inactive.

Holding throughout (experiment): log2 fold change, soluble protein after heating vs DMSO (PISA); higher = thermal stabilisation; K562 lysate, 10 uM; active = over 0.2 and 3.5 SD of the protein, either way, in both replicates (recomputed)
Compound in assay [1]: CN1CC[C@H](c2c(O)cc(O)c3c(=O)cc(-c4ccccc4Cl)oc23)[C@H](O)C1 [alvocidib]
In outline: (§1)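 Values give the log-two fold change in thermal stability against solvent controls, from duplicates. Crude K562 extract at 1 mg/mL protein, made by dounce homogenisation in PBS pH 7.4 with 1 mM MgCl2, was treated with 10 μM compound for 30 min. After 3 min heating across 48°C-58°C, aliquots were pooled, adjusted to 0.5% NP-40 at 4°C and centrifuged at 21,000xg for 90 min. The supernatant was measured by TMTpro 16plex LC-MS/MS with channel sums equalised.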

Compound in assay [2]: CN1CCc2c(c3ccccc3n2Cc2ccc(C(=O)NO)cc2)C1 [Tubastatin A]
The method, boiled down: as §1

Compound in assay [3]: CNC(=O)C1=CC=CC=C1NC2=NC(=NC=C2Cl)NC3=C(C=C(C=C3)N4CCOCC4)OC
In outline:
as §1

Compound in assay [4]: CNC(=O)c1ccc(Nc2ncc(C(F)(F)F)c(NCc3nccnc3N(C)S(C)(=O)=O)n2)cc1 [defactinib]
In outline:
as §1

Compound in assay [5]: COC(=O)N[C@@H](C)CNc1nccc(-c2cn(C(C)C)nc2-c2cc(Cl)cc(NS(C)(=O)=O)c2F)n1 [encorafenib]
The method, boiled down:
as §1

Compound in assay [6]: COC(=O)[C@H](CCSC)NC(=O)C1=C(C=C(C=C1)NC[C@H](CS)N)C2=CC=CC=C2
The method, boiled down:
as §1

Compound in assay [7]: COc1cc(Nc2ncc3c(n2)-c2ccc(Cl)cc2C(c2c(F)cccc2OC)=NC3)ccc1C(=O)O [alisertib]
The method, boiled down: as §1

Compound in assay [8]: COc1cc2nc(-c3cc(F)ccc3O)nc(N[C@@H]3CNC[C@H]3C(C)(C)O)c2cc1OC
The method, boiled down:
as §1

Compound in assay [9]: COc1cc2ncnc(Nc3ccc(F)c(Cl)c3)c2cc1OCCCN1CCOCC1 [gefitinib]
The method, boiled down:
as §1

Compound in assay [10]: CNc1nc(-c2ccc3c(N)n[nH]c3c2)cc(N2C[C@@H](C(=O)NC3CCCCC3)CC[C@H]2C)n1
The method, boiled down:
as §1

Sequence of UniProt Q9BTT0 (Q9BTT0 whole entry, looked up): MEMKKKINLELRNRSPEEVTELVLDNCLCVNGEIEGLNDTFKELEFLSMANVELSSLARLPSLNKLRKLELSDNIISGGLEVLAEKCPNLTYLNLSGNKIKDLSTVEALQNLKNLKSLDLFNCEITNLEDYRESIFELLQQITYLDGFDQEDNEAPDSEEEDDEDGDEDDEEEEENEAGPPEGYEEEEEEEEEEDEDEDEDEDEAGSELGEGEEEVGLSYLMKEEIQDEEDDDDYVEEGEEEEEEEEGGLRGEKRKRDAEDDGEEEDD
Sequence of UniProt P53396 (P53396 whole entry, looked up): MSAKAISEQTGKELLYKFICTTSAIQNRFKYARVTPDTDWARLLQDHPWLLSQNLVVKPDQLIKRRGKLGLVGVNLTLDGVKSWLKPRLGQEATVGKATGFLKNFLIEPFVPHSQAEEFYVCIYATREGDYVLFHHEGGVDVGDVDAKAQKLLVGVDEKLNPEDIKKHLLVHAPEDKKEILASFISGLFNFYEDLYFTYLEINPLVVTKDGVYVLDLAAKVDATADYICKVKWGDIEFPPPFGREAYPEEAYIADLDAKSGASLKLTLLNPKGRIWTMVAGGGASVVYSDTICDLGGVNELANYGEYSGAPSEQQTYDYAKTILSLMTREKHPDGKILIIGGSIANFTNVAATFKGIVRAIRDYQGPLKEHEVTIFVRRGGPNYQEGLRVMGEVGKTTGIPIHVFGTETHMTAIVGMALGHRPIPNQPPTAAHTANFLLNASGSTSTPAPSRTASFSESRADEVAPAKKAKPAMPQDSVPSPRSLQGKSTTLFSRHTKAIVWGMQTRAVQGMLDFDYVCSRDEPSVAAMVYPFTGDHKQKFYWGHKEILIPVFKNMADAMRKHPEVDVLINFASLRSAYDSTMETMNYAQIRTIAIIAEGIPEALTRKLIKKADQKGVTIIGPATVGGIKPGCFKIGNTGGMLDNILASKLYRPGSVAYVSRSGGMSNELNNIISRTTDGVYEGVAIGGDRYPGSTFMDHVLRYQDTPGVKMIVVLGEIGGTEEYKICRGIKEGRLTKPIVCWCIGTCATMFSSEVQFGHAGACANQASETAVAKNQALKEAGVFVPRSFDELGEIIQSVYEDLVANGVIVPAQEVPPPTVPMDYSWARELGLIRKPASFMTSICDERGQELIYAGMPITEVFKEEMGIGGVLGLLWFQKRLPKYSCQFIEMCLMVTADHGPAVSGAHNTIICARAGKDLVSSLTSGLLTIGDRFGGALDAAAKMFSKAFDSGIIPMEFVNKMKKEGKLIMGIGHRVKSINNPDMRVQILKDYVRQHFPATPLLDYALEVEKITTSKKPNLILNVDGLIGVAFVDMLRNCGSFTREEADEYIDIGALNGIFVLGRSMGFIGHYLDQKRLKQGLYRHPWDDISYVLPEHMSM
Sequence of UniProt Q9BT30 (Q9BT30 whole entry, looked up): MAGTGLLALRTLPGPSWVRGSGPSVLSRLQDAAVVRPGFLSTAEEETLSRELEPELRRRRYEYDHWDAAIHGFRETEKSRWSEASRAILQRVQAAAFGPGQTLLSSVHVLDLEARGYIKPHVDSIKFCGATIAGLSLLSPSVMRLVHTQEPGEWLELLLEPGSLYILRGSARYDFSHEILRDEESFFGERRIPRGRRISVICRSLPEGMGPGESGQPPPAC
Sequence of UniProt Q9NP73 (Q9NP73 whole entry, looked up): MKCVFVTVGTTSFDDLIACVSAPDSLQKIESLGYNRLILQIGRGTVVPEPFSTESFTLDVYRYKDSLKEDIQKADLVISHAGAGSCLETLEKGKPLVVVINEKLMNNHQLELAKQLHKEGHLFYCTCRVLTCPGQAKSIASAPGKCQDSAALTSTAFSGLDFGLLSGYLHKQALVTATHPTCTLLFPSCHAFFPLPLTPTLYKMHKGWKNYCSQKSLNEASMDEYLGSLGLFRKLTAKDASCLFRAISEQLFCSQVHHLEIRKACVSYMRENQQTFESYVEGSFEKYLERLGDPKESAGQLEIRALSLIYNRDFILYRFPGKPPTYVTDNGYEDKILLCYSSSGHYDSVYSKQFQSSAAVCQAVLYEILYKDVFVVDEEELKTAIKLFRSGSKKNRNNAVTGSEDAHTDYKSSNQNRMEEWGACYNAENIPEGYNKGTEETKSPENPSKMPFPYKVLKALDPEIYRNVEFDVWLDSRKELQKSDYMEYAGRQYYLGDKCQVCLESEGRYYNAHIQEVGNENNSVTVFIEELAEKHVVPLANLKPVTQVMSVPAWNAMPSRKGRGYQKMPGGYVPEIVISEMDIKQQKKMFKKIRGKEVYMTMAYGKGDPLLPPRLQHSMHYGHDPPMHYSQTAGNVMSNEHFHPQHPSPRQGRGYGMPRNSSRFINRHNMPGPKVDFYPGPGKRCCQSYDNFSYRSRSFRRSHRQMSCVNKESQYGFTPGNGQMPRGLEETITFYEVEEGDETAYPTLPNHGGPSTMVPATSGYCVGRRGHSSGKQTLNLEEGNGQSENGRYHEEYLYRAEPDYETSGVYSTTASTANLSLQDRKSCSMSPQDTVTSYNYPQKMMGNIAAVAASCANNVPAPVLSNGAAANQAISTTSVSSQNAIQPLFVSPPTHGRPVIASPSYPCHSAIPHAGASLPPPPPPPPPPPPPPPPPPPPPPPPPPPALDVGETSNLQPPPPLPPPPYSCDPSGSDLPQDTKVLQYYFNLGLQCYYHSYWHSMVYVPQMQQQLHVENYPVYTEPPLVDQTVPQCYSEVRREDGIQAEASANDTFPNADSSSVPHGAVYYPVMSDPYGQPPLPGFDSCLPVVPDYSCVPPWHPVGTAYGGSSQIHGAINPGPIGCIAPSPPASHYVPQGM
Sequence of UniProt Q8N8A2 (Q8N8A2 whole entry, looked up): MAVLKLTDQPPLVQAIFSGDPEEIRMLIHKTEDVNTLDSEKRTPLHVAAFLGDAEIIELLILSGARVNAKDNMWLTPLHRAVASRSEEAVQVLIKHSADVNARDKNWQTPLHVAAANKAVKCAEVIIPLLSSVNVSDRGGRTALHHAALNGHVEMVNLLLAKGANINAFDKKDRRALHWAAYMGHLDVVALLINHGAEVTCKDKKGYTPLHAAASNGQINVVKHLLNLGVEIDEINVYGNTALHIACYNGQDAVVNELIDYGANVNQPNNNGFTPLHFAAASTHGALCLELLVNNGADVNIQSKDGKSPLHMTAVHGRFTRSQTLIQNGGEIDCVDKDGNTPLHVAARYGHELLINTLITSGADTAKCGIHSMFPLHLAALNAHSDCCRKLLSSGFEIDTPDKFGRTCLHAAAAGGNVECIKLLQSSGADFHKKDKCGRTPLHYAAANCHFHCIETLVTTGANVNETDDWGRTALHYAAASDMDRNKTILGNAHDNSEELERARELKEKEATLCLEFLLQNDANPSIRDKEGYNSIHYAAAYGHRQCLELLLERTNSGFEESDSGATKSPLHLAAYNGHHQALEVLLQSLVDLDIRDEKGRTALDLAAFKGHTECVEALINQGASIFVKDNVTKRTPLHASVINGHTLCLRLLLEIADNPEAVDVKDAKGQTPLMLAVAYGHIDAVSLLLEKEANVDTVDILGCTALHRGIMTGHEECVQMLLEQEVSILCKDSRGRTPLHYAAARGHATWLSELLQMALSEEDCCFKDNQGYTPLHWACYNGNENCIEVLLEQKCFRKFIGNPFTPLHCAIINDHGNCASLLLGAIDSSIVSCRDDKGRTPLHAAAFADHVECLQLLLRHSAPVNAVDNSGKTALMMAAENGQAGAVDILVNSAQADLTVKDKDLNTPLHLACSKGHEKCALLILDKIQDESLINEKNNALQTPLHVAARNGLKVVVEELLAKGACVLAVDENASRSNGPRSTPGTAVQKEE
Sequence of UniProt P78536 (P78536 whole entry, looked up): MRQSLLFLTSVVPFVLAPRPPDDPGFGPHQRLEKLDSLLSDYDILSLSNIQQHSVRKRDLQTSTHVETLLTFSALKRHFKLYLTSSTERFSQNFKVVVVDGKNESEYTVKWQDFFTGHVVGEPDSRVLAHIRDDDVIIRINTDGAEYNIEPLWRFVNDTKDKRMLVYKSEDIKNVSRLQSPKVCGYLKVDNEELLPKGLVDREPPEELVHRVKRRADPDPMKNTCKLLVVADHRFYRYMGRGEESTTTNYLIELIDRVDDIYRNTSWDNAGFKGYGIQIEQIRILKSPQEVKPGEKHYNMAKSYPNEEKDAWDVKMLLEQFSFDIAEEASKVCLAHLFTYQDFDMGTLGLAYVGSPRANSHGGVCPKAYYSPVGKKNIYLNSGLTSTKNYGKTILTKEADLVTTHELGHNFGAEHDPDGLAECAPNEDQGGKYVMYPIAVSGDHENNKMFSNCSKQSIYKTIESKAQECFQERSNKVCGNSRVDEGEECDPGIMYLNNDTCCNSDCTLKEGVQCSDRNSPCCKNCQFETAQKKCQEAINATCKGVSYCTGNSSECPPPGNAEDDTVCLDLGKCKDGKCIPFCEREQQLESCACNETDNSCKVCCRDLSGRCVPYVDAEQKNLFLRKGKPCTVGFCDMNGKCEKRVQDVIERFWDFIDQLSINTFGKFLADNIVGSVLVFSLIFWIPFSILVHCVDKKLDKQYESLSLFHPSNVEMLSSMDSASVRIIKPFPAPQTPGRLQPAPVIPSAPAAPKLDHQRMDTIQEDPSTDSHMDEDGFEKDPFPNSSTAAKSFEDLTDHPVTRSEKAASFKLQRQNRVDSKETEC
Sequence of UniProt P14621 (P14621 whole entry, looked up): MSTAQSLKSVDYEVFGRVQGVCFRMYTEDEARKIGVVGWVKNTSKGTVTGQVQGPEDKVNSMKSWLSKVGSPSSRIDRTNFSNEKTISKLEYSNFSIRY
Sequence of UniProt Q9BQI0 (Q9BQI0 whole entry, looked up): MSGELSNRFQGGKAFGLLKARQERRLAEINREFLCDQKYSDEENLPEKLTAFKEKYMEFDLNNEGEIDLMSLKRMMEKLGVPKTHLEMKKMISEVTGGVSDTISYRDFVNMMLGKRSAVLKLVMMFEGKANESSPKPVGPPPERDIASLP
Sequence of UniProt Q9P1F3 (Q9P1F3 whole entry, looked up): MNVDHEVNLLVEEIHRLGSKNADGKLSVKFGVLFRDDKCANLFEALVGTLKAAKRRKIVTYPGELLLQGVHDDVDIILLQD

AGGF1 (UniProt Q8N302): the log2 fold change was -0.114 in [1]; -0.058 in assay [2]; 0.023 in assay [3]; -0.365 (active) in assay [4]; 0.126 in assay [5]; 0.008 in assay [6]. The results for the log2 fold change in assay [7], in [8] and in [9] were -0.015, 0.145 and -0.008, respectively.
As to ABHD13 (UniProt Q7L211), the log2 fold change in [1] was -0.225; in assay [4], 0.022; in [10] it was -0.051; in assay [5], 0; in assay [6] it was 0.006; in assay [7] it was 0.023. For the same target, the log2 fold change in assay [8] is -0.019; in assay [9], 0.06.
Regarding ALDH3A1 (UniProt P30838), the log2 fold change in assay [1] is -0.218; in [2] it was 0.366; in [3], -0.065; in assay [10] it was -0.138; in assay [8] it was 0.165.
ALG13 isoform 2 (UniProt Q9NP73): the values for the log2 fold change in assay [1], in assay [7] and in assay [9] were 0.003, -0.281 and -0.095, respectively.
ABRACL (UniProt Q9P1F3): the log2 fold change was -0.016 in assay [1]; 0.121 in assay [3]; 0.166 in [10]; 0.091 in [7]; -0.081 in assay [8]; -0.207 in [9].
Regarding ACYP2 (UniProt P14621), the log2 fold change in assay [1] was 0.084; in [2], -0.021; in assay [3] it was 0.007; in [4], 0.329 (active); in assay [7], -0.096; in assay [8], -0.009. Moreover, the log2 fold change in assay [9] was -0.02.
For ANP32E isoform 3 (UniProt Q9BTT0), the log2 fold change in assay [1] was -0.27; in assay [4], -0.141; in assay [5] it was 0.036; in [6], -0.015.
Regarding ALKBH7 (UniProt Q9BT30), the log2 fold change was -0.016 in assay [1]; -0.045 in [2]; 0.35 in assay [3]; -0.029 in assay [10]; -0.115 in [5]; 0.201 in [6]. For the same target, the log2 fold change in assay [7] was 0.333; in [9], -0.108.
Take AIF1L (UniProt Q9BQI0): the log2 fold change in assay [1] is 0.083; in assay [2], -0.009; in assay [3], 0.073; in [10] it was 0.164; in assay [5] it was 0.06; in assay [6] it was -0.401 (active). The log2 fold change was 0.095 in assay [7], 0.001 in [8] and 0.035 in assay [9].
ANXA13 isoform 2 (UniProt P27216): the log2 fold change in [1] is -0.121; in assay [2], -0.072; in assay [3], -0.059; in assay [4] it was -0.036; in assay [10], -0.369; in assay [7] it was 0.047. The log2 fold change in assay [8] is 0.034; in assay [9] it was 0.085.
Consider ACLY isoform 2 (UniProt P53396), for which the log2 fold change is -0.147 in [1]; 0.017 in [2]; 0.007 in assay [4]; 0.072 in [5]; 0.009 in assay [6]; -0.089 in [7]. Also, the values for the log2 fold change in assay [8] and in assay [9] were 0.071 and -0.407, respectively.
With ANKRD30A (UniProt Q9BXX3), the log2 fold change is -0.148 in assay [1]; -0.294 in [2]; 0.017 in [10]; 0.053 in [5]; 0 in assay [6]; -0.009 in assay [7]. Besides, the log2 fold change is 1.45 (active) in assay [8] and -0.03 in [9].
Turning to ADAM17 (UniProt P78536), the log2 fold change in [1] was -0.066; in assay [2], 0.063; in assay [3] it was 0.011; in assay [4] it was 0.005; in assay [10], 0.04; in assay [5], 0.09. Also, the log2 fold change was 0.109 in [6], -0.048 in assay [7] and 0.031 in assay [9].
Regarding ANKRD44 isoform 2 (UniProt Q8N8A2), the log2 fold change in assay [1] is -0.688; in [3], 0.075; in assay [4], -0.129; in assay [5], -0.048; in assay [6], 0.103; in assay [7], 0.2. In addition, the results for the log2 fold change in [8] and in [9] were 0.119 and 0.169, respectively.
